ssDAF-12 act = S. stercoralis DAF-12 nuclear receptor activators, primary screen, cell-based, luminescence, HEK293, GRIP1 co-expression, lit1-tk-luc; Nuclear hormone receptor DAF-12 (Strongyloides stercoralis); HEK293 ssDAF-12/GRIP1 lit1-tk-luc reporter; % of 3 µM dafachronic acid response; activation, % at 6.8 µM; hit rate 1% among 370,000; AID 652126, 2013;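 active = activation above the mean over all tested compounds plus 3 SD, cut at about 0.9% in these data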;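 also: 0% = DMSO-only wells and 100% = 3 µM delta7-dafachronic acid wells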
hcDAF-12 act = H. contortus DAF-12 nuclear receptor activators, primary screen, cell-based, luminescence, HEK293, lit1-tk-luc reporter; HEK293 hcDAF-12 lit1-tk-luc reporter; 0% DMSO, 100% Δ7-dafachronic acid; activation, % at 6.8 µM; hit rate 1.4% among 370,000;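 active = activation above the mean of all tested compounds plus 3 SD, cut at about 5.5% in these data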;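 also: 100% = response to 3 µM Δ7-dafachronic acid high control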
DAX1 inh-1 = DAX1 (NR0B1) inhibitors, primary screen, cell-based, HEK293, Gal4-DAX1, luciferase luminescence. Nuclear receptor subfamily 0 group B member 1 (Homo sapiens), P51843. HEK293 Gal4-DAX1 luciferase reporter. inhibition, % at 6.75 µM. hit rate 0.99% among 340,000. AID 504766, 2011;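 active = inhibition above the mean over all tested compounds plus 3 SD, cut at about 4.2% in these data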;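 also: 0% = DAX1-transfected cells with DMSO and 100% = empty-vector control cells with DMSO; inhibition shows as a rise in luminescence from relieved DAX1 repression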
Target sequence (P51843 207-470 limits assumed): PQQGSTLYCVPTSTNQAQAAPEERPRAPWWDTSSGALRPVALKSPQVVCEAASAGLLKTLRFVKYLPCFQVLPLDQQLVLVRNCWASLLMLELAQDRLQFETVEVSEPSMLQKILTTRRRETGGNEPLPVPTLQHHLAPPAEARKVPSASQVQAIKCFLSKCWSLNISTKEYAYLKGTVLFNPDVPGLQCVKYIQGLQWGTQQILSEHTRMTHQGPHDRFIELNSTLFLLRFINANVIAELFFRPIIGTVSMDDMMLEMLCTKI
hgDAF12 agonist = H. glycines DAF-12 receptor agonists, primary screen, cell-based, luminescence, HEK293, GAL4 fusion, UAS-luciferase | HEK293 GAL4-hgDAF12 UAS-luciferase reporter, agonist luminescence; normalized to butyrate control | activation, % at 6.8 µM | hit rate 1.8% among 370,000;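 active = activation above a cutoff set at the mean of all screened compounds plus 3 SD, cut at about 10% in these data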;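 also: 0% = DMSO wells and 100% = sodium butyrate wells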
DAX1 inh-2 = DAX1 (NR0B1) inhibitors on StAR promoter, primary screen, cell-based, luminescence, SF-1 (NR5A1), full-length DAX-1; inhibition, % at 6.8 µM; HEK293T StAR-luciferase reporter, SF-1/DAX-1 repression relief; hit rate 1.1% among 370,000;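 active = inhibition above the mean over all tested compounds plus 3 SD, cut at about 3.6% in these data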;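 also: 0% = DAX-1 cells with DMSO and 100% = cells lacking DAX-1 with DMSO; higher inhibition means more luminescence from relief of DAX-1 repression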
* hit, by the source's call; · = no result given. A selection: hits, their analogues and other compounds. The true share with any hit is near 4.1%.

SMILES	ssDAF-12 act	hcDAF-12 act	DAX1 inh-1	hgDAF12 agonist	DAX1 inh-2
CC(=O)N1N=C(c2ccc(C)cc2)CC1c1ccc2c(c1)OCO2 (stereo unspecified)	0	6.1*	3	9	1
CCN(CC)CCNC(=O)c1cc2c(=O)n(C)c3ccccc3c2s1	0	6.3*	1	6	2
COC(=O)c1ccccc1NC(=O)C12CCC(C)(C(=O)O1)C2(C)C (stereo unspecified)	1.9*	-2	0	0	0
Cc1cc(NC(=O)c2ccc(Cl)cc2Cl)no1	0	5	6.7*	12*	3
COC(=O)C1=C(C)N(Cc2cccc(C(F)(F)F)c2)C(=NCc2ccc3c(c2)OCO3)NC1c1ccc(Cl)cc1 (stereo unspecified)	-1	1	·	3	0
COc1ccc2[nH]c3c(c2c1)CCN1C(=O)N([C@@H](C)C(=O)NCC2CCCO2)C(=O)[C@]31C (stereo partly specified)	-1	2	5.7*	6	0
Cc1[nH]n(-c2ccccc2)c(=O)c1C=NCC1CCCO1 (stereo unspecified)	1.0*	1	-1	3	1
O=[N+]([O-])c1cccc(C=NN2CCCCCC2)c1	-1	3	1	11*	2
COc1ccc(-n2c(SCC(N)=O)nnc2-c2ccco2)cc1	1	4	4.5*	5	1
COc1ccc(-c2coc3cc(OC)cc(OC)c3c2=O)cc1	-1	1	0	4	3
O=C(/C=C/c1ccco1)NC(=S)Nc1ccccn1	0	0	5.9*	8	2
Cc1c(NC(=O)COC(=O)c2cccn2C)c(=O)n(-c2ccccc2)n1C	-1	1	4.4*	0	1
CCC(c1nnc(SCC(=O)NCCc2ccc(OC)c(OC)c2)n1Cc1ccccc1)N(C)C (stereo unspecified)	1.2*	0	3	-1	0
Cc1ccc(-n2nc3c(n2)/C(=N/O)CC/C3=N\O)cc1	1	5	-1	12*	4.4*
Cn1c(C(=O)c2ccccc2[N+](=O)[O-])nc2ccccc21	0	5.8*	1	4	-1
O=C(c1ccc2c3n(nc2c1)-c1ccccc1CO3)N1CCCCC1	0	6.5*	-2	11*	3
O=C(COC(=O)c1ccccc1-n1cnnn1)c1ccc(F)c(F)c1	0.9*	4	0	8	4.0*
Cc1ccc(C(=O)NCC(=O)NCCCc2ccccc2)s1	-1	0	-1	-1	0
Cc1nn(-c2ccccc2)c(/N=C/c2ccc(O)cc2)c1-c1ccccc1	1.0*	1	0	9	-5
O=C(O)c1nn(-c2cccc(Cl)c2)c(=O)cc1O	1.2*	4	-1	1	0
Cc1ccc2nc(N3CCN(Cc4nnnn4C4CCCC4)CC3)c(C#N)cc2c1	0	-1	5.7*	5	1
O=C1C2CCCN2C(c2ccccc2F)N1c1ccc(Cl)cc1 (stereo unspecified)	-1	2	0	1	0
COc1ccc2nc(NC(=O)CCNC(=O)c3ccco3)sc2c1	-1	5	1	8	2
COc1cccc(C(=O)Cn2c(NCCO)nc3ccccc32)c1	-1	0	-1	0	0
O=C1CN(c2ccccc2)C(=S)N1c1ccccc1	-1	1	4.4*	3	1
SMILES	ssDAF-12 act	hcDAF-12 act	DAX1 inh-1	hgDAF12 agonist	DAX1 inh-2
Cc1ccc2[nH]cc(CCNC(=O)CN3C(=O)c4ccccc4C3=O)c2c1	-2	-1	-1	-2	1
Cc1oc2c(C)c3oc(=O)c(CCC(=O)N4C[C@H]5C[C@@H](C4)c4cccc(=O)n4C5)c(C)c3cc2c1C	-1	-4	4.9*	-5	1
CC(c1nc2ccccc2[nH]1)N(C(=O)Cc1csc2ccccc12)c1cccnc1 (stereo unspecified)	-1	0	·	-4	-1
O=C(O)c1ccc(-n2ncc3c2/C(=C\c2cccc([N+](=O)[O-])c2)CC3)cc1	-1	1	2	3	0
Fc1ccc2nc(Nc3nc4c(F)cccc4s3)sc2c1	0	4	0	0	0
COc1ccccc1/C=C/C(=O)OCC(=O)N1CCCCC1	-1	1	1	4	0
CCCCC(=O)Nc1ccc(C(=O)NCC2COc3ccccc3O2)cc1 (stereo unspecified)	-1	-1	·	3	0
Cc1ccc(S(=O)(=O)NC(=NCC(=O)O)c2ccccc2)cc1	1.1*	-1	1	-4	0
COc1cccc(C(=O)Nc2ccc(C)cc2)c1	1.6*	5	1	9	4.0*
COc1ccc(C2C(C(=O)N3CCOCC3)CC(=O)N2c2ccc(OC)cc2)cc1 (stereo unspecified)	-2	-1	·	8	-1
C/C(=N\NC(=O)C1CCCC1)c1ccc(Cl)c(Cl)c1	-1	2	1	2	1
N=c1c2c(ccn1Cc1ccccc1)Oc1ccc3ccccc3c1C2c1ccccc1 (stereo unspecified)	-2	-2	·	-3	·
COC(=O)C1CN(Cc2ccc(C)cc2)CCS(=O)(=O)N1Cc1cn(Cc2ccc(F)cc2)nn1 (stereo unspecified)	-1	-3	·	2	-1
CSCCC(NC(=O)OC(C)(C)C)C(=O)Oc1ccc2c(=O)c(-c3ccc4c(c3)OCCO4)coc2c1 (stereo unspecified)	1	5.7*	0	11*	3
CC(=O)N1CCN(C(=S)NC(=O)c2ccc(S(=O)(=O)N3CCOCC3)cc2)CC1	-1	-4	4.7*	1	-1
OC(c1ccccc1)(c1ccccc1)C1CCN(C(=S)NCCc2ccccc2)CC1	-1	-2	·	0	-1
O=C(O)CN1C(=O)/C(=C2\SC(=S)N(C(Cc3ccccc3)C(=O)O)C2=O)c2ccccc21 (stereo unspecified)	1.2*	6.4*	0	1	0
N/C(=N\OC(=O)c1cc(Cl)ccc1Cl)c1ccncc1	-1	1	0	4	-1
Cc1[nH]c2ccccc2c1/C=N/Nc1ccccc1[N+](=O)[O-]	0.9*	5	0	4	0
Cc1ccc2nc(NC(=O)c3ccc(Cl)s3)sc2c1	0	3	9.8*	8	4.0*
O=C(NCc1ccccc1Cl)c1cc2ccccc2oc1=O	-1	0	1	1	0
O=S1(=O)c2ccc(N3CCCC3)cc2Oc2ccccc2CN1Cc1cn(Cc2cccc(F)c2)nn1	-1	0	·	-7	-1
COC[C@H]1CCCN1c1cccc2c1S(=O)(=O)N1CC[C@@H](C1)O2	-1	0	·	0	-1

Bioassay records as filed in PubChem.
